These results are taken from PubChem BioAssay AID2284366 (EPA ToxCast).

Structures are written as SMILES. Records with an inconclusive call do not appear. The source made the active and inactive calls. Rule for the calls: active = hit-call score of the fitted dose curve at least 0.9, where 1 is the maximum; inconclusive = response in the unintended direction; inactive = score below 0.9.

This test concerns zebrafish Peroxisome Proliferator-activated Receptor gamma (PPARg), gene 557037. Briefly: ATG_zfPPARg_EcoTox2: Attagene TRANS-FACTORIAL EcoTox-2 HepG2 Assay for zebrafish Peroxisome Proliferator-activated Receptor gamma (PPARg). As for the experimental part:
ATG_EcoTox2 is a cell-based, multiplexed assay created by modifying the existing Attagene TRANS-FACTORIAL system to include a panel of nuclear receptors from some or all the following species: human (Homo sapiens), african clawed frog (Xenopus laevis), rainbow trout (Oncorhynchus mykiss), japanese medaka (Oryzias latipes), and zebrafish (Danio rerio). The ECOTOX2-FACTORIAL format uses HepG2, a human liver cell line, with measurements taken at 24 hours after chemical dosing in a 24-well plate. ATG_zfPPARg_EcoTox2 is one of 29 assay components calculated in the ATG_EcoTox2 assay. It is designed to make measurements of mRNA induction, a form of inducible reporter, as detected with fluorescence intensity signals by Reverse transcription polymerase chain reaction (RT-PCR) and Capillary electrophoresis technology.The assay endpoint ATG_zfPPARg_EcoTox2 was analyzed in the positive analysis fitting direction relative to DMSO as the negative control and baseline of activity. Using a type of inducible reporter, measures of mRNA for gain-of-signal activity can be used to understand the reporter gene at the transcription factor-level as they relate to the gene PPARg. Furthermore, this assay endpoint can be referred to as a primary readout, because this assay has produced multiple assay endpoints where this one serves a reporter gene function. To generalize the intended target to other relatable targets, this assay endpoint is annotated to the nuclear receptor intended target family, where the subfamily is non-steroidal.
Human liver HepG2 cells are transiently transfected with multiple reporter transcription units (MRTUs) in 6-well plates using FuGene 6 reagent (Roche; 3 ml FuGene/1 mg DNA). The MRTU constructs are regulated by a cis-regulating element (promoter). Each RTU expresses a GAL4-UAS that regulates the transcription of a nearby target reporter gene sequence. A major difference between the CIS and TRANS system is that in CIS activities of endogenous TFs are measured, whereas the TRANS assay evaluates changes in activities of exogenous, chimeric NR-Gal4 proteins. […] At the end of 24 hour incubation, total RNA was isolated using TriZol reagent (Invitrogen). The isolated RNA is then reverse-transcribed using oligo(dT) primer and Mo-MLV reverse transcriptase (Invitrogen) with DNAse I (Ambion) treatment for 30 min. The one-tenth of the produced cDNA was amplified by PCR using Taq DNA polymerase (Invitrogen) and two reporter sequence-specific primers. The PCR products were fluorescently labeled by primer extension with 6-arboxyfluorescein (6-FAM) 5'-labeled reporter sequence-specific primer (2 min at 95 C, 20 s at 68 C and 10 min at 72 C) and these products were digested with 5U of HpaI (New England Biolabs) for 2h at 37 C. The fragments were purified using Qiaquick PCR columns (Qiagen), analyzed on an ABI 3130xL genetic analyzer (Applied Biosystems) with peak positions identified by using a set of X-rhodamine (ROX)-labeled MapMarker1000 molecular weight standards (BioVentures). The raw capillary electrophoresis data was processed using Attagraph software (Attagene).
Regarding `O=P(Oc1ccccc1)(Oc1ccccc1)Oc1ccccc1`, the half-maximal activity concentration (AC50) (in general, the midpoint of the concentration-response curve, whichever way the signal moves) is 13.2 µM (active).

As for `[Cl][Sn]([c]1ccccc1)([c]1ccccc1)[c]1ccccc1`, the compound was classed as inactive. Take `O=S(=O)(O)C(F)(F)C(F)(F)C(F)(F)C(F)(F)C(F)(F)C(F)(F)F`: the compound was called inactive. The same measure, in the same setting: in the case of `O=C(O)C(F)(F)C(F)(F)C(F)(F)C(F)(F)C(F)(F)C(F)(F)C(F)(F)F` it was “inactive”. The same measure, in the same setting: in the case of `CCCCOCN(C(=O)CCl)c1c(CC)cccc1CC` it was “inactive”.
